These are literature values, as cited in PubChem BioAssay AID977610.

What is called Ki is the equilibrium dissociation constant of an inhibitor or competing ligand from its target.

In all, about 3,600 compounds went through this assay and about 3,600 (100%) were called active. No cut-off is given here; in the data, nearly all actives have Ki up to about 18000 µM. The set was probably picked from earlier hits. This is one part of the list.

The nature of this data set: PubChem AID 977610. The settings on record: PDB protein-ligand complexes, literature Ki.
[1] abbreviates: protein: type II dehydroquinase dehydratase from Mycobacterium tuberculosis, PDB entry 4kiw unless noted.

For `O=C(O)c1cc(OCc2cccc([N+](=O)[O-])c2)cc(C(=O)O)c1`, the Ki under setting [1] was 140 µM [protein: type II dehydroquinase dehydratase from Mycobacterium tuberculosis, PDB entry 4kiu] (active).

Regarding `O=C(O)c1cc(NCc2cccc([N+](=O)[O-])c2)cc(C(=O)O)c1`, the Ki under setting [1] is 7.5 µM (active). On to `O=C(O)c1cc(O)c(O)c(Oc2cccc([N+](=O)[O-])c2)c1`, for which the Ki under setting [1] is 50 µM [protein: type II dehydroquinase dehydratase from Mycobacterium tuberculosis, PDB entry 4kij] (active).

For the compound `CCC(CC)O[C@@H]1C=C(C(=O)O)C[C@H](N)[C@H]1NC(C)=O`, the Ki runs as follows: (protein: Neuraminidase from the B/Lyon/CHU/15.216/2011 virus, PDB entry 4cpy) 0.491 µM (active); (protein: Neuraminidase, PDB entry 4gzp) 0.0143 µM (active). For `CCC(CC)O[C@@H]1CC(C(=O)O)C[C@H](N)[C@H]1NC(C)=O` (some centres undefined), the Ki under setting [1] is 0.017 µM [protein: neuraminidase, PDB entry 4gzt] (active).

As for `O[C@@H]1[C@@H](O)[C@H](O)[C@]2(O)CC[C@H]1N2`, under setting [1], the Ki is 4600 µM [protein: Beta-glucosidase 1, PDB entry 4iie] (active). On to `O=C(O)CCCC(=O)O`, for which, under setting [1], the Ki was 30000 µM [protein: Delta-1-pyrroline-5-carboxylate dehydrogenase, mitochondrial, PDB entry 4lh3] (active).

As for `O=C(O)C(O)(C(F)(F)F)C(F)(F)F`, under setting [1], the Ki was 27 µM [protein: Mandelate racemase, PDB entry 4fp1] (active). As for `O=C(CO)[C@@H](O)[C@H](O)CF`, the Ki under setting [1] was 25 µM [protein: XYLULOSE KINASE, PDB entry 4bc5] (active). For `CC(C)CN(C[C@@H](O)[C@H](Cc1ccccc1)NC(=O)O[C@H]1CO[C@H]2OCC(F)(F)[C@H]21)S(=O)(=O)c1ccc(N)cc1`, the Ki under setting [1] was 5.8e-06 µM [protein: HIV-1 Protease, PDB entry 4u8w] (active). Take `C[C@](COC(=O)Cc1ccccc1)([C@@H](Nc1c(C=O)cc2ccccn12)C(=O)O)S(=O)O`: under setting [1], the Ki was 0.042 µM [protein: Beta-lactamase SHV-1, PDB entry 4gd6] (active). In the case of `OC(c1ccc(Cl)s1)(c1ccc(Cl)s1)[C@H]1CN2CCC1CC2`, the Ki under setting [1] is 0.36 µM [protein: Choline kinase alpha, PDB entry 4da5] (active). As for `CC(=O)N[C@H](Cc1ccccc1)P(O)O`, under setting [1], the Ki was 10 µM [protein: Serine protease splA, PDB entry 3ufa] (active). As to `CN(C)C[C@@H](c1ccc(O)cc1)C1(O)CCCCC1`, under setting [1], the Ki was 235 µM [protein: Transporter(delta13 mutant), PDB entry 4mm7] (active). As to `O=C(O)C[C@@]12O[C@H]3C=CCN[C@H]3[C@@H]1C(=O)N[C@H]2C(=O)O`, the Ki under setting [1] was 210 µM [protein: Glutamate receptor 2, PDB entry 4isu] (active). Take `Nc1c(F)cccc1C(=O)O`: the Ki under setting [1] is 1090 µM [protein: Mycobacterium tuberculosis anthranilate phosphoribosyl transferase, PDB entry 4owm] (active).

In the case of `Nc1cccc(F)c1C(=O)O`, the Ki under setting [1] is 34 µM [protein: Mycobacterium tuberculosis anthranilate phosphoribosyl transferase, PDB entry 4owo] (active). On to `Cc1ncc(CO[P+](O)(O)O)c(CN=Nc2nc3ccccc3s2)c1O`, for which, under setting [1], the Ki is 10.4 µM [protein: Mycobaterium tuberculosis transaminase BioA, PDB entry 4mqp] (active). For the compound `O[C@H]1[C@H](O)[C@@H](O)CN2CC[C@H](O)[C@H]12`, the Ki under setting [1] was 6.6 µM [protein: Beta-glucosidase 1, PDB entry 4iif] (active). On to `Nc1cc(F)ccc1C(=O)O`, for which the Ki under setting [1] is 380 µM [protein: Mycobacterium tuberculosis anthranilate phosphoribosyl transferase, PDB entry 4n8q] (active). Regarding `Nc1ccc(F)cc1C(=O)O`, under setting [1], the Ki is 60 µM [protein: Mycobacterium tuberculosis anthranilate phosphoribosyl transferase, PDB entry 4own] (active). In the case of `Nc1nc(-c2ccc(Cc3ccccc3)cc2)cs1`, under setting [1], the Ki is 2 µM [protein: Human Leukotriene A4 Hydrolase, PDB entry 4l2l] (active). As for `CCCCSC[C@H]1CN(Cc2c[nH]c3c(N)ncnc23)C[C@@H]1O`, the Ki under setting [1] was 1.5e-06 µM [protein: 5'-methylthioadenosine/S-adenosylhomocysteine nucleosidase, PDB entry 4f3c] (active).
